# Where “and” joins values, the source holds several entries; their conditions need not be identical. Equal values may be shown once. This is part of a sample that, as a whole, favours compounds with a hit. Of some 79,000 tested, about 15% had one in any assay. A number with no mark means an inactive call. Calls of active or inactive are those of the source. Rule as the data show it: active = growth inhibition above about 70%; inactive = the rest.
# Experiment: NCI Yeast Anticancer Drug Screen. Data for the rad50EPP+ strain (AID 151);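 also: 0% = growth of vehicle-treated control cultures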
# Conditions: S. cerevisiae rad50 mutant strain, hits give high values
# Protocol: Growth inhibition of yeast strains with defined genetic alterations is measured as a screen for potential anti-cancer activity. Selected strains with alterations in DNA damage repair or cell cycle control were exposed to compounds and growth inhibition was measured relative to vehicle treated controls. The strain used in this assay is rad50EPP+
Structure (SMILES),growth inhibition (at 1.2 µM),growth inhibition (at 3.7 µM),growth inhibition (at 11.0 µM),growth inhibition (at 33.0 µM),growth inhibition (at 100.0 µM)
O=C1OC(/C=C/c2ccccc2)Sc2ccccc21 (stereo not given),5%,5%,13%,18%,23%
COc1ccc2[nH]c3c(C)c4cc[n+](C)cc4c(C)c3c2c1,39% and 24%,64% and 62%,70% (active) and 73% (active),73% (active) and 82% (active),87% (active) and 89% (active)
O=C(c1c(F)c(F)c(F)c(F)c1F)c1c(F)c(F)c(F)c(F)c1F,30%,60%,94% (active),96% (active),92% (active)
Cc1cc(N(CCOS(C)(=O)=O)CCOS(C)(=O)=O)ccc1C=O,15%,45%,34%,30%,15%
O=C(CCCN1CCC2(CC1)OC(=O)N(c1ccccc1)C2=O)c1ccccc1,44%,29%,33%,26%,26%
CC(C)(C)[Si](C)(C)OCC1OC(n2cnc3c(N)ncnc32)C2OC(=S)OC12 (stereo not given),-5%,-6%,-3%,3%,8%
CCOC(=O)C(NC(=O)c1ccccc1)[CH](c1ccccc1)[Sn]([c]1ccccc1)([c]1ccccc1)[c]1ccccc1 (stereo not given),-2%,2%,3%,3%,-6%
Cc1cccc[c]1[Sn]([Cl])([S]/C(C#N)=N/N=C/c1ccc(N(C)C)cc1)[c]1ccccc1C,0%,-1%,0%,12%,13%

# — PubChem BioAssay (NCI)
